Assay results published in PubChem BioAssay (Tox21).
Results filed as inconclusive are left out. The source made the active and inactive calls. Unless noted, calls follow the shape of the dose curve; as a rule, active = well fitted curve in the direction sought with a large enough effect in the repeat runs; inconclusive = weak or mixed curves; inactive = no such curve, though single readings can be large; an effect the other way counts as inactive or inconclusive.

What was measured:
[1] = qHTS assay to identify small molecule agonists of the constitutive androstane receptor (CAR) signaling pathway - cell viability counter screen (AID 1224836); also: % is scaled to controls: 0 for no effect and ±100 for the full control effect; nearly all actives have a fitted effect of over 45% in size
Procedure, shortened: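 Multiplexed viability check: HepG2-CYP2B6-hCAR cells, 15-point compound dosing, 0.75 uM PK11195 final, 23 h at 37 C, CellTiter-Fluor fluorescence.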

[2] = qHTS assay to identify small molecule antagonists of the constitutive androstane receptor (CAR) signaling pathway - cell viability counter screen (AID 1224837); also: % is scaled to controls: 0 for no effect and ±100 for the full control effect; nearly all actives have a fitted effect of over 45% in size
Procedure, shortened: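 In quantitative HTS format, compounds at 15 concentrations were applied to HepG2 cells double-transfected with hCAR and CYP2B6-2.2kb under 50 nM CITCO stimulation; live-cell protease activity was read after 23 hr via CellTiter-Fluor.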

[3] = target: Nuclear receptor subfamily 1 group I member 3 (Homo sapiens) (UniProt Q14994); assay: qHTS assay to identify small molecule antagonists of the constitutive androstane receptor (CAR) signaling pathway (AID 1224838); also: % is scaled to controls: 0 for no effect and ±100 for the full control effect; nearly all actives have a fitted effect of over 40% in size
Nuclear receptor subfamily 1 group I member 3 (Homo sapiens), sequence (Q14994 whole entry, looked up): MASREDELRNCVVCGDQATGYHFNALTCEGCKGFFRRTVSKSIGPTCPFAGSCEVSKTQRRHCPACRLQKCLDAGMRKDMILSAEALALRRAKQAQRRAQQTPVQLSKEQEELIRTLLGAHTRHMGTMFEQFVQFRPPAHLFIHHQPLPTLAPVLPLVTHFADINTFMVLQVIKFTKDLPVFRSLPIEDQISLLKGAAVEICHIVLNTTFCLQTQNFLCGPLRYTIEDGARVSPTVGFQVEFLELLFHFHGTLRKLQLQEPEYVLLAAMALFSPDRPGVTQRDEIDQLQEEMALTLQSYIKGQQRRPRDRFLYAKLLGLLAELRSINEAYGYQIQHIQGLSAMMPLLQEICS
Procedure, shortened: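 CITCO-stimulated (50 nM final) HepG2 cells stably transfected with hCAR and CYP2B6-2.2kb luciferase were exposed to compounds at 15 concentrations for 24 h at 37 C/5% CO2. A luciferase reagent was added and luminescence recorded after 30 min.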

[4] = target: Nuclear receptor subfamily 1 group I member 3 (Homo sapiens) (UniProt Q14994); assay: qHTS assay to identify small molecule agonists of the constitutive androstane receptor (CAR) signaling pathway (AID 1224839); also: nearly all actives have a fitted effect of over 15% in size; also: potency is read from the fitted curve at half-maximal effect;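 as to activation: HepG2 cells stably carrying human CAR and a CYP2B6 luciferase reporter; % is scaled to controls: 0 for no effect and ±100 for the full control effect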
Procedure, shortened: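 Using human hepatoma HepG2 cells engineered with hCAR and a CYP2B6-2.2kb reporter, 15-concentration compound series were incubated 24 h alongside PK11195 at 0.75 uM final, with luminescence quantified afterwards.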

[5] = qHTS assay to identify small molecule antagonists of the estrogen related receptor signaling pathway with the pleiotropic PPARgamma coactivator (PGC) from Tox21 10K library - cell viability counter screen (AID 1224840; active = well fitted cell-killing curve with a large enough effect in the repeat runs, not every such curve was filed as active; also: % is scaled to controls: 0 for no effect and ±100 for the full control effect; nearly all actives have a fitted effect of over 40% in size)
Procedure, shortened: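 Viability counter screen, PGC/ERR cells: 17.5 h compound exposure at 37 C, CellTiter-Fluor fluorescence endpoint.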

[6] = target: Thyrotropin receptor (Homo sapiens) (UniProt P16473); assay: qHTS assay to identify small molecule agonists of the thyroid stimulating hormone receptor (TSHR) signaling pathway (AID 1224843; calls by dose curve; also: nearly all actives have a fitted effect of over 45% in size; also: potency is read from the fitted curve at half-maximal effect; as to activation: % is scaled to controls: 0 for no effect and ±100 for the full control effect)
Thyrotropin receptor (Homo sapiens), sequence (P16473 whole entry, looked up): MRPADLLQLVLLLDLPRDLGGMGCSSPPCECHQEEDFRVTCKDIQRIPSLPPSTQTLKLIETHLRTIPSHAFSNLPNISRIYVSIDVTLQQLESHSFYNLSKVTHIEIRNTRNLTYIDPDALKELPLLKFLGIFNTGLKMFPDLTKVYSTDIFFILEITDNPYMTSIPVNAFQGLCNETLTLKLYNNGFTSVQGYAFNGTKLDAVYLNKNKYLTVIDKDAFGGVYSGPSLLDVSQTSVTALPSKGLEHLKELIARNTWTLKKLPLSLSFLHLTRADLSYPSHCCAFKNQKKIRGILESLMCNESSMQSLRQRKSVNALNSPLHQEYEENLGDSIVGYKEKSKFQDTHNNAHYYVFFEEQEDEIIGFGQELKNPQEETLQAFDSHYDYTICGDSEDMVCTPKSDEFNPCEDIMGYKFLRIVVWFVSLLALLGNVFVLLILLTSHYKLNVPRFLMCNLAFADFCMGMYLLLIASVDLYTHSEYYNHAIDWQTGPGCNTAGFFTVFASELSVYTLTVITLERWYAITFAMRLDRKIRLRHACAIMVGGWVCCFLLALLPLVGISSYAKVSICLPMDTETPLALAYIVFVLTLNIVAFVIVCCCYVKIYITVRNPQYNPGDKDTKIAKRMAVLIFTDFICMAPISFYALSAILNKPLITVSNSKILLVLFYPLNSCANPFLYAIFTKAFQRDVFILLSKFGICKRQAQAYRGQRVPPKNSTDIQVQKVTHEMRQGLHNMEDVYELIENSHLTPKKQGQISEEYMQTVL
Procedure, shortened: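 Agonist-mode screen: TSHR HEK293 cells received test chemicals for half an hour at room temperature, then HTRF cAMP detection reagents for one hour prior to fluorescence measurement. Each chemical ran as a 15-concentration series, triplicated.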

[7] = qHTS assay to identify small molecule agonists of the hypoxia (HIF-1) signaling pathway - cell viability counter screen (AID 1224844; calls by dose curve; also: % is scaled to controls: 0 for no effect and ±100 for the full control effect; nearly all actives have a fitted effect of over 50% in size)
Procedure, shortened: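 Same wells as the HIF-1 reporter screen; ME-180 cells carrying HRE-bla, 17 hr treatment at 37C; CellTiter-Glo luminescence read after 30 min at room temperature.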

[8] = qHTS assay to identify small molecule agonists of the hypoxia (HIF-1) signaling pathway (AID 1224846; active = well fitted activation curve with a large enough effect in the signal ratio in the repeat runs, not every such curve was filed as active; the % refers to the signal ratio; also: potency is read from the fitted curve at half-maximal effect; as to activation: % is scaled to controls: 0 for no effect and ±100 for the full control effect)
Procedure, shortened: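 In ME-180 cells bearing an HRE-bla construct, 17 h treatment with DMSO-dissolved compounds at 37C was followed by CCF4-AM loading to quantify reporter induction.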

[9] = qHTS assay to identify small molecule agonists of H2AX - cell viability counter screen (AID 1224847; calls by dose curve; also: nearly all actives have a fitted effect of over 30% in size; also: potency is read from the fitted curve at half-maximal effect)
Procedure, shortened: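 After overnight plating of 1000 CHO-K1 cells per well, a 15-concentration compound series was applied for 3 hr at 37C. Luminescence from CellTiter-Glo, read following 30 min at room temperature, reflected cell viability.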

[10] = qHTS RealTime-Glo MT Cell Viability Assay in HepG2 cells - 24 hour (AID 1224867); also: % is scaled to controls: 0 for no effect and ±100 for the full control effect; nearly all actives have a fitted effect of over 50% in size
Procedure, shortened: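 Luminescence read-out: viable HepG2 cells reduce a prosubstrate to a NanoLuc substrate, giving a signal proportional to live cell number. Reads taken at 0, 8, 16, 24, 32 and 40 h of compound exposure at 37 C.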

[11] = A CellTox Green Cytotoxicity Assay to monitor cytotoxicity in HEK293 cells - 0 hour (AID 1224869); also: % is scaled to controls: 0 for no effect and ±100 for the full control effect; nearly all actives have a fitted effect of over 50% in size
Procedure, shortened: (§1)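 Homogeneous no-lysis format: HEK293 cell suspension mixed with CellTox Green reagent, seeded, incubated 5 h at 37 C/5% CO2, then dosed by pintool with compound in DMSO.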

[12] = qHTS RealTime-Glo MT Cell Viability Assay in HepG2 cells - 40 hour (AID 1224870); also: % is scaled to controls: 0 for no effect and ±100 for the full control effect; nearly all actives have a fitted effect of over 50% in size
Procedure, shortened: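 HepG2 cells (600/well) mixed with RealTime-Glo MT reagent, settled 5 h at 37 C/5% CO2 before compound addition. Nonlytic NanoLuc luminescence from viable-cell prosubstrate reduction read repeatedly during 40 h treatment at 37 C.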

[13] = A CellTox Green Cytotoxicity Assay to monitor cytotoxicity in HEK293 cells - 40 hour (AID 1224871); also: nearly all actives have a fitted effect of over 45% in size; also: potency is read from the fitted curve at half-maximal effect
Procedure, shortened: as §1

[14] = qHTS assay to identify small molecule agonists of the estrogen related receptor signaling pathway with the pleiotropic PPARgamma coactivator (PGC) from Tox21 10K library (AID 1224842); also: nearly all actives have a fitted effect of over 15% in size; also: potency is read from the fitted curve at half-maximal effect
Procedure, shortened: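 PGC/ERR reporter cell line, 2,000 cells per well, incubated 6 h at 37 C before 23 nL compound in DMSO was added. After 18 h at 37 C, One-Glo luminescence read following 30 min at room temperature.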

[15] = qHTS assay to identify small molecule agonists of H2AX (AID 1224845; active = well fitted activation curve with a large enough effect in the signal ratio in the repeat runs, not every such curve was filed as active; the % refers to the signal ratio; also: % is scaled to controls: 0 for no effect and ±100 for the full control effect)
Procedure, shortened: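 Wild-type CHO-K1 cells, plated overnight, exposed 3hr at 37C to 15 concentrations (0.76% DMSO final). Lysed, then HTRF anti-pH2AX (S139) cryptate and anti-H2AX-d2 antibodies, 24 hr room temperature; 665/620 nm emission read.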

[16] = qHTS assay to identify small molecule antagonists of the estrogen related receptor (ERR) signaling pathway from Tox21 library (AID 1224848)
Procedure, shortened: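 Quantitative high-throughput format: ERR reporter cells (2,000/well) pre-incubated 6 h, treated 18 h at 37 C with compounds in DMSO alongside positive and negative controls, then read by ONE-Glo luminescence.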

[17] = qHTS assay to identify small molecule agonists of the estrogen related receptor (ERR) signaling pathway from Tox21 library (AID 1224849; calls by dose curve; also: % is scaled to controls: 0 for no effect and ±100 for the full control effect; nearly all actives have a fitted effect of over 15% in size); settings: ERR reporter cell line, ONE-Glo luciferase, 18 h; at 92.4 µM (top of the series) unless noted
Procedure, shortened: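 Reporter cells (ERR, NTP source) treated with Tox21 10K compounds 18 h, 37 C. Readout: ONE-Glo luminescence, 30 min RT.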

[18] = qHTS RealTime-Glo MT Cell Viability Assay in HEK293 cells - 32 hour (AID 1224868); also: nearly all actives have a fitted effect of over 50% in size; also: potency is read from the fitted curve at half-maximal effect
Procedure, shortened: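 Nonlytic real-time viability readout: viable cells convert prosubstrate to NanoLuc substrate, giving luminescence proportional to live cell number. HEK293, 600 cells/well, compound added after 5 h, continuous culture at 37 C.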

[19] = qHTS assay to identify small molecule antagonists of the estrogen related receptor signaling pathway with the pleiotropic PPARgamma coactivator (PGC) from Tox21 10K library (AID 1224841; call rule not given here)
Procedure, shortened: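 In the PGC/ERR line, DMSO solutions of test chemicals are pin-delivered to 2,000 cells/well six hours after dispensing. Following eighteen hours' incubation, One-Glo reagent is added and luminescence recorded.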

[20] = target: Luciferin 4-monooxygenase (Photinus pyralis) (UniProt P08659); assay: qHTS assay to identify small molecule inhibitors of firefly luciferase (AID 1224835); also: potency is read from the fitted curve at half-maximal effect; nearly all actives have a fitted effect of over 25% in size
Luciferin 4-monooxygenase (Photinus pyralis), sequence (P08659 whole entry, looked up): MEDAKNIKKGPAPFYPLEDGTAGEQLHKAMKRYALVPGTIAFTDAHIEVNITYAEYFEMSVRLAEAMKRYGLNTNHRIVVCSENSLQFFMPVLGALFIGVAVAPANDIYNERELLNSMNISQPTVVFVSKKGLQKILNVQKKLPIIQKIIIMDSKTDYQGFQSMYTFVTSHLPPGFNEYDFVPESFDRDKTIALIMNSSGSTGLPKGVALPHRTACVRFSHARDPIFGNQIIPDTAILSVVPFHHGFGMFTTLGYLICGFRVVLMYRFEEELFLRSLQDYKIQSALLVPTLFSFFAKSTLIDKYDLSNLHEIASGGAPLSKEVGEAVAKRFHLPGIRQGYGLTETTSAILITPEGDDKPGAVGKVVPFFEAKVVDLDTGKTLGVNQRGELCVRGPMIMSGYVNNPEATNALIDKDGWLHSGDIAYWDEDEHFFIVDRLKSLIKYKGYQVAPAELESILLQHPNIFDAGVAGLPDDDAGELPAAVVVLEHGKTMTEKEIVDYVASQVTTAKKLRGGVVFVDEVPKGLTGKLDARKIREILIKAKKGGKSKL
Procedure, shortened: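 Biochemical qHTS: compounds run as interplate titrations against purified firefly enzyme, with D-luciferin and ATP each at its KM concentration. Light output recorded by CCD imaging.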

CN
inactive: Potency [1] | Potency [2] | Potency [3] | Potency [4] | Potency [5] | Potency [6] | Potency [7] | Potency [8] | Potency [9] | Potency [10] | Potency [11] | Potency [12] | Potency [13]

COP(=S)(OC)Oc1nc(Cl)c(Cl)cc1Cl
inactive: Potency [1] | Potency [2] | Potency [3] | Potency [5] | Potency [14] | Potency [6] | Potency [15] | Potency [8] | Potency [9] | Potency [16] | activity change, positive = activation [17] -11.3% | Potency [10] | Potency [18] | Potency [11] | Potency [12]

BrCC(Br)(Br)Br
inactive: Potency [1] | Potency [2] | Potency [3] | Potency [4] | Potency [5] | Potency [19] | Potency [14] | Potency [15] | Potency [8] | Potency [9] | Potency [16] | Potency [10] | Potency [12]
active: Potency [18] 45.3 µM

O=[N+]([O-])[O-].[Tl+]
inactive: Potency [1] | Potency [2] | Potency [5] | Potency [6] | Potency [7] | Potency [15] | Potency [8] | Potency [9] | Potency [10] | Potency [11] | Potency [12]

CC(=O)[O-].CC(=O)[O-].[Co+2]
active: Potency [8] 21.9 µM
inactive: Potency [1] | Potency [2] | Potency [5] | Potency [7] | Potency [15] | Potency [9] | Potency [10] | Potency [18] | Potency [11] | Potency [12] | Potency [13]

CCCCn1cc[n+](C)c1.[Cl][Fe-]([Cl])([Cl])[Cl]
inactive: Potency [1] | Potency [2] | Potency [5] | Potency [7] | Potency [8] | Potency [9] | Potency [10] | Potency [11] | Potency [12] | Potency [13]

CCCCn1cc[n+](C)c1 (tested in a mixture with another compound)
inactive: Potency [1] | Potency [2] | Potency [5] | Potency [7] | Potency [8] | Potency [9] | Potency [10] | Potency [18] | Potency [12] | Potency [13]

[Cl-].[Cl-].[Cl-].[Yb+3]
inactive: Potency [1] | Potency [2] | Potency [5] | Potency [7] | Potency [8] | Potency [9] | Potency [10] | Potency [18] | Potency [11] | Potency [12]

c1ccc2c(c1)cc1ccc3cccc4ccc2c1c34
inactive: Potency [6] | Potency [7] | Potency [15] | Potency [9] | Potency [16] | Potency [10] | Potency [18] | Potency [11] | Potency [12]
active: Potency [20] 10.2 µM | Potency [14] 22.1 µM | activity change, positive = activation [17] 61.3%

COc1ccc(Cc2nccc3cc(OC)c(OC)cc23)cc1OC
inactive: Potency [1] | Potency [2] | Potency [3] | Potency [5] | Potency [7] | Potency [15] | Potency [8] | Potency [9] | Potency [11] | Potency [12] | Potency [13]
active: Potency [4] 15 µM | Potency [6] 9.44 µM | Potency [18] 5.35 µM

CCCCCCCc1ccc(O)cc1
active: Potency [9] 50.5 µM | Potency [18] 19.5 µM | Potency [13] 43.6 µM
inactive: Potency [1] | Potency [2] | Potency [3] | Potency [5] | Potency [6] | Potency [12]

CC(=O)[O-].CC(=O)[O-].CC(=O)[O-].[Sb+3]
inactive: viability change, negative = cytotoxic [1] -15.6% [at 3.27 µM] | activity change, negative = cytotoxicity [2] -10.2% [at 3.26 µM] | viability change, negative = cytotoxic [5] 3.7% [at 3.27 µM] | activity change, negative = cytotoxicity [7] -10.5% [at 2.72 µM] | activation (H2AX phosphorylation) [15] 1.32% [at 5.45 µM] | activation [8] -0.789% [at 2.67 µM] | activity change, negative = cytotoxicity [9] -1.46% [at 5.43 µM] | activity change, negative = cytotoxicity [10] -0.623% [at 2.72 µM] | activity change, negative = cytotoxic [18] 7.03% [at 2.72 µM] | cytotoxicity [11] -0.412% [at 2.72 µM] | cytotoxicity increase [13] 2.55% [at 2.72 µM]
